Data from PMC7862700, “An all-to-all approach to the identification of sequence-specific readers for epigenetic DNA modifications on cytosine”.

Experiments:
Assay in all cases: DAPPL (digital affinity profiling via proximity ligation, sequencing); 10 mM Tris-HCl pH 7.5, 50 mM NaCl, 1 mM DTT, 4% glycerol, room temperature, 30 min; GST-TFs on glutathione beads, 16-mer random dsDNA library, 0.1% formaldehyde crosslink after washing; high values mean tight binding
[1] = target: T1, FLI1 (Homo sapiens, UniProt Q01543 1-452); conditions: protein: recombinant; tags: N-terminal GST; dsDNA, one strand shown
T1 sequence: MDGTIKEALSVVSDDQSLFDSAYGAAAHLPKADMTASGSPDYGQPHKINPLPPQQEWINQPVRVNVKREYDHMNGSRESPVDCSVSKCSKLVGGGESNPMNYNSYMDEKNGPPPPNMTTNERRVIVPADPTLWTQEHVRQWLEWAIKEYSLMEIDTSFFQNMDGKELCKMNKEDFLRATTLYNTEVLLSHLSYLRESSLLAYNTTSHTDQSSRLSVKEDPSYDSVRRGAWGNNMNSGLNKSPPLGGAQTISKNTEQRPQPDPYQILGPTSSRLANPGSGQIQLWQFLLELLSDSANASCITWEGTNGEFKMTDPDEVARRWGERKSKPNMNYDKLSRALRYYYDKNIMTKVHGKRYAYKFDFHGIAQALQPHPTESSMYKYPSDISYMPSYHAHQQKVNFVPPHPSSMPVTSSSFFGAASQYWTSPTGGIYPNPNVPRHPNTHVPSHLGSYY
Method in brief: (§1)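 Binding signal is each hexamer's read frequency for a factor divided by its frequency in the tag-only sample. The factors were GST-fused human transcription factors from yeast, captured on glutathione beads, DNA-barcoded and pooled with that sample. Pools were incubated with 200 nmole of a random double-stranded 16-mer DNA library in Tris/NaCl/DTT/glycerol buffer at room temperature for 30 min, then washed, crosslinked with 0.1% formaldehyde, proximity-ligated with BsaI/T4 ligase (1 h, 37 °C), PCR-amplified and sequenced on an Illumina NextSeq500.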

[2] = target: T2, ELK1 (Homo sapiens, UniProt P19419 1-428); conditions: protein: recombinant; tags: N-terminal GST; dsDNA, one strand shown
T2 sequence: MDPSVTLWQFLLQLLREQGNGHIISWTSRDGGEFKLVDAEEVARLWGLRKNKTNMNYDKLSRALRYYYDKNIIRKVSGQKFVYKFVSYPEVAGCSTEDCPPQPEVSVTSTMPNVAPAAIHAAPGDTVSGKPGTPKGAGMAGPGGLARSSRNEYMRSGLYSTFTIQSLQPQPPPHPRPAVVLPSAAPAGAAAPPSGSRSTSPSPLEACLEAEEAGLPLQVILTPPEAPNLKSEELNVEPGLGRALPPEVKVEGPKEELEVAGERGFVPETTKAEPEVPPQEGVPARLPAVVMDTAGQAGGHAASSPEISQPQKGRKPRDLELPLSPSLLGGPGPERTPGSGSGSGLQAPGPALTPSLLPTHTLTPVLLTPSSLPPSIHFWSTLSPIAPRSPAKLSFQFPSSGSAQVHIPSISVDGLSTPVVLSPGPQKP
Method in brief: as §1

[3] = target: T3, GABPA (Homo sapiens, UniProt Q06546 1-454); conditions: protein: recombinant; tags: N-terminal GST; dsDNA, one strand shown
T3 sequence: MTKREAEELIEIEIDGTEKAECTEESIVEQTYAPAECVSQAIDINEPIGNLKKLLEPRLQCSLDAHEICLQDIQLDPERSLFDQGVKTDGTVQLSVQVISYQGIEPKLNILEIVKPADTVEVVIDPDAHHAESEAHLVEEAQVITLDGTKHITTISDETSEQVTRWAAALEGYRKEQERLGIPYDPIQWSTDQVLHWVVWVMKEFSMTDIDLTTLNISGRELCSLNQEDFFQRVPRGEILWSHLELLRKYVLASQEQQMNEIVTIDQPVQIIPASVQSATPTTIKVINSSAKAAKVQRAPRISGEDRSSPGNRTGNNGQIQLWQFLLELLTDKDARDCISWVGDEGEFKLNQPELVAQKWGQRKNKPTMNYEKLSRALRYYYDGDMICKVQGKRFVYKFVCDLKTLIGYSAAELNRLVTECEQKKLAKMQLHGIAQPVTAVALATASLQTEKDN
Method in brief: as §1

[4] = target: T4, ERG (Homo sapiens, UniProt P11308 1-479); conditions: protein: recombinant; tags: N-terminal GST; dsDNA, one strand shown
T4 sequence: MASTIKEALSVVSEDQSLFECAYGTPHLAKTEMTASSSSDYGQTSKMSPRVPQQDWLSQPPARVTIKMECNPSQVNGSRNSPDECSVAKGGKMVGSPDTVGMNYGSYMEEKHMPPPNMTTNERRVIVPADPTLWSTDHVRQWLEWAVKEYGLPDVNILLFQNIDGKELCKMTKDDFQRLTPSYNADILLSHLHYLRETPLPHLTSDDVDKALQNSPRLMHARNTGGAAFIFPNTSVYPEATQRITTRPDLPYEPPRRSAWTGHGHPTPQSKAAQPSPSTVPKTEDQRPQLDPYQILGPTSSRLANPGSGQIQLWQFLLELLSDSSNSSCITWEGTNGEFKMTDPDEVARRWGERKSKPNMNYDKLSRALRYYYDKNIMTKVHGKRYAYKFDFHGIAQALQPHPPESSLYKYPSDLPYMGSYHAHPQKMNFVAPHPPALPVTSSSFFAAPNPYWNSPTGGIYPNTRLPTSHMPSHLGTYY
Method in brief: as §1

[5] = target: ELF1 (Homo sapiens, UniProt P32519 1-619); conditions: protein: recombinant; tags: N-terminal GST; dsDNA, one strand shown
Chain of ELF1 (P32519 whole entry): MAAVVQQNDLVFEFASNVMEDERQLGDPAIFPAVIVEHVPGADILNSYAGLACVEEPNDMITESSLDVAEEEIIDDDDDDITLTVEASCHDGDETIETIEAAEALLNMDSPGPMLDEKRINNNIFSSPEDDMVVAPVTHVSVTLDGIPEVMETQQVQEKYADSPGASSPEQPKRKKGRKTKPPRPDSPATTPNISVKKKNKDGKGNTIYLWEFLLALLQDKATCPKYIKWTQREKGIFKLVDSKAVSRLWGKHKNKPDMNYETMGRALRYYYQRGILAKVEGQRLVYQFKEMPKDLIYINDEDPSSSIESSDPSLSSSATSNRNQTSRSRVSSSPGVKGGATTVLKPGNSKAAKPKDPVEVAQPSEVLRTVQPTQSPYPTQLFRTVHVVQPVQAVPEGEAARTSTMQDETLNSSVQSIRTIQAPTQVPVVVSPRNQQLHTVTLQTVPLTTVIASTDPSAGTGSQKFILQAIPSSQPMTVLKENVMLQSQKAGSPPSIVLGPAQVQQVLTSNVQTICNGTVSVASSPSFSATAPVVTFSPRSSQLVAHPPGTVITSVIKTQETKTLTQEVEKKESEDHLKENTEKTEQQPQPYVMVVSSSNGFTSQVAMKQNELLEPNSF
Method in brief: as §1

[6] = target: T5, EHF (Homo sapiens, UniProt Q9NZC4 1-300); conditions: protein: recombinant; tags: N-terminal GST; dsDNA, one strand shown
T5 sequence: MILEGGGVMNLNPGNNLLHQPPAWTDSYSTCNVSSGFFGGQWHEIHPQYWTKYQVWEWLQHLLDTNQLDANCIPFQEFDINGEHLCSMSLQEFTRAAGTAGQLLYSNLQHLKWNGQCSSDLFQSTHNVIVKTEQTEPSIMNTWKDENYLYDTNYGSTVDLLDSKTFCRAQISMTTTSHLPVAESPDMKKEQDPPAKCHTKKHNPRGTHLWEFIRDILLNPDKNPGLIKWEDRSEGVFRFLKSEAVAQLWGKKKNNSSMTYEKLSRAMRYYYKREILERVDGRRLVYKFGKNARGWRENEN
Method in brief: as §1

[7] = target: SPI1 (Homo sapiens, UniProt P17947 1-270); conditions: protein: recombinant; tags: N-terminal GST; dsDNA, one strand shown
Method in brief: as §1

[8] = target: SPIB (Homo sapiens, UniProt Q01892 1-262); conditions: protein: recombinant; tags: N-terminal GST; dsDNA, one strand shown
Chain of SPIB (Q01892 whole entry): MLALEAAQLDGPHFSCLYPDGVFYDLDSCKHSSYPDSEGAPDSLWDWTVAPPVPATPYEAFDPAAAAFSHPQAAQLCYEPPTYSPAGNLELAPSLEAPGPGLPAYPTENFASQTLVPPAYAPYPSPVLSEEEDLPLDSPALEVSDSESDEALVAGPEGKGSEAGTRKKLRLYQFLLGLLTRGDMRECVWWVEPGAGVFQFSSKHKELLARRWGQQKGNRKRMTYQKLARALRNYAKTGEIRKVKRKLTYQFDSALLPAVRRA
Method in brief: as §1

[9] = target: T6, ELK3 (Homo sapiens, UniProt P41970 1-407); conditions: protein: recombinant; tags: N-terminal GST; dsDNA, one strand shown
T6 sequence: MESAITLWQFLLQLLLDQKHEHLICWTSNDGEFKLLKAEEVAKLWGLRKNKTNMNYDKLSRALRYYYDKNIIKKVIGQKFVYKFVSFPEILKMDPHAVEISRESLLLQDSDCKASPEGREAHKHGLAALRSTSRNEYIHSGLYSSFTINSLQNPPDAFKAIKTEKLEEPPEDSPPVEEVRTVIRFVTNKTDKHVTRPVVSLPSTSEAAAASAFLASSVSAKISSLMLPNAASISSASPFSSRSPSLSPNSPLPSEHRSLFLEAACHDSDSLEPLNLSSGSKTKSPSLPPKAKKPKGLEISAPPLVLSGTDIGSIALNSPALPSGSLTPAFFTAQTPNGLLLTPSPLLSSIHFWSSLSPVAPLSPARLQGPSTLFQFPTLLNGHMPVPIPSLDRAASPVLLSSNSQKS
Method in brief: as §1

[10] = target: T7, FEV (Homo sapiens, UniProt Q99581 1-238); conditions: protein: recombinant; tags: N-terminal GST; dsDNA, one strand shown
T7 sequence: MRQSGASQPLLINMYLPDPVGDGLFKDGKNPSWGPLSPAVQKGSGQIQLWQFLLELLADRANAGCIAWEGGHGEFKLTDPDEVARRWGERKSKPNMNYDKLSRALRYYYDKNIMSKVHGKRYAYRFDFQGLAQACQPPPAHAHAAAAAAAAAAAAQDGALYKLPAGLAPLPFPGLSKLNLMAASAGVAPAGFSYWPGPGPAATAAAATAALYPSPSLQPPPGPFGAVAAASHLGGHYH
Method in brief: as §1

[11] = target: ETV5 (Homo sapiens, UniProt P41161 1-510); conditions: protein: recombinant; tags: N-terminal GST; dsDNA, one strand shown
Chain of ETV5 (P41161 whole entry): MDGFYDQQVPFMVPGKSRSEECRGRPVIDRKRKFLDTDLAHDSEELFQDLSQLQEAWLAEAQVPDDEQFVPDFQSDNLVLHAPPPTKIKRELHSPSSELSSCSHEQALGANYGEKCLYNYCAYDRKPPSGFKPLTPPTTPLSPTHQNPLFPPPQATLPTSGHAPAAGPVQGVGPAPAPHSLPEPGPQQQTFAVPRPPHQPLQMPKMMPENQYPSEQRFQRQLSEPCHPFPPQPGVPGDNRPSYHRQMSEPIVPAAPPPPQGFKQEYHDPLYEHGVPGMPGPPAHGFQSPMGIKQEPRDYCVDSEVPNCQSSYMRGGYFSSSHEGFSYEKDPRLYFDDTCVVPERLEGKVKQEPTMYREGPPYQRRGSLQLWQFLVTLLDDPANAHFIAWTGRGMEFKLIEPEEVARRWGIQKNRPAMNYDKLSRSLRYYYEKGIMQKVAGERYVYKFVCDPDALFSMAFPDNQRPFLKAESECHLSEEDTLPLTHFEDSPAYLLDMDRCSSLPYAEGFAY
Method in brief: as §1

[12] = target: HSF1 (Homo sapiens, UniProt Q00613 1-529); conditions: protein: recombinant; tags: N-terminal GST; chain copies: 3; dsDNA, one strand shown
Chain of HSF1 (Q00613 whole entry): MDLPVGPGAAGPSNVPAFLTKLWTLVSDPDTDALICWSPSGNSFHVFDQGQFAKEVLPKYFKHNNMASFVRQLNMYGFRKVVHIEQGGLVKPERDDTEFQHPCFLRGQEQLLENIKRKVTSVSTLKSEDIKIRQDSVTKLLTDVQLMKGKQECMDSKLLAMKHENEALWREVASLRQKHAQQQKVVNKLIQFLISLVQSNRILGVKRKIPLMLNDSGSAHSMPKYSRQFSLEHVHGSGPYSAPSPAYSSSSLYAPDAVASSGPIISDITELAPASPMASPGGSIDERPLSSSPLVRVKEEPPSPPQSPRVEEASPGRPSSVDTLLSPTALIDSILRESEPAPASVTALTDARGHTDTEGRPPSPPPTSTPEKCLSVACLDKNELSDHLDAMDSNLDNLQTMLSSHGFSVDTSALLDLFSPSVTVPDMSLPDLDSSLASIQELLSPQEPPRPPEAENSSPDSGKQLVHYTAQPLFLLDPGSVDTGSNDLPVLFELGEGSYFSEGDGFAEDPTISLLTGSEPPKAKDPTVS
Method in brief: as §1

[13] = target: T8, SPIC (Homo sapiens, UniProt Q8N5J4 1-248); conditions: protein: recombinant; tags: N-terminal GST; dsDNA, one strand shown
T8 sequence: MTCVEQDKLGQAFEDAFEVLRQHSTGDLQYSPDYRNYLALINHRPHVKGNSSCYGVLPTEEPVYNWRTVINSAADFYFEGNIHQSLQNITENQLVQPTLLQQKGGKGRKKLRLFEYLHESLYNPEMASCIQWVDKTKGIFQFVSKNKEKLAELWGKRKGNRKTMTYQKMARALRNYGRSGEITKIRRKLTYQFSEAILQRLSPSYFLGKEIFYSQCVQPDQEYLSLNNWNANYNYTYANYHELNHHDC
Method in brief: as §1

[14] = target: ELF4 (Homo sapiens, UniProt Q99607 1-663); conditions: protein: recombinant; tags: N-terminal GST; dsDNA, one strand shown
Chain of ELF4 (Q99607 whole entry): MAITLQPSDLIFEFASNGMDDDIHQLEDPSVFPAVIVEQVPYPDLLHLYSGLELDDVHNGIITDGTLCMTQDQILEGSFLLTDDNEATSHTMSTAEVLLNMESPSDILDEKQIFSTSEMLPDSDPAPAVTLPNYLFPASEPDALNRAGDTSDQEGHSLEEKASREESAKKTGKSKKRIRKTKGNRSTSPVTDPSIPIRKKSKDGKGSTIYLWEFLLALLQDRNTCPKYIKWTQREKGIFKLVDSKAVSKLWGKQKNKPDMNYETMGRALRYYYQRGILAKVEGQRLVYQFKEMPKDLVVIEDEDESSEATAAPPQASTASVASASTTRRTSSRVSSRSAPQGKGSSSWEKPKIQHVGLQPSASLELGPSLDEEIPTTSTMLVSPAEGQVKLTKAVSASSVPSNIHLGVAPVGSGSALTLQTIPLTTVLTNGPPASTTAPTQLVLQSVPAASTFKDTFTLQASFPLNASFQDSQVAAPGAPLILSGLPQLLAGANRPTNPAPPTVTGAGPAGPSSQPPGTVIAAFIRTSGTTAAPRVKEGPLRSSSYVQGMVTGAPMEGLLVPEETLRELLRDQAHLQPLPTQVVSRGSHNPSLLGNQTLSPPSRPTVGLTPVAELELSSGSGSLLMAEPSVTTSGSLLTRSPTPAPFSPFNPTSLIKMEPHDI
Method in brief: as §1

[15] = target: T9, ELK4 (Homo sapiens, UniProt P28324-2 1-405); conditions: protein: recombinant; tags: N-terminal GST; dsDNA, one strand shown
T9 sequence: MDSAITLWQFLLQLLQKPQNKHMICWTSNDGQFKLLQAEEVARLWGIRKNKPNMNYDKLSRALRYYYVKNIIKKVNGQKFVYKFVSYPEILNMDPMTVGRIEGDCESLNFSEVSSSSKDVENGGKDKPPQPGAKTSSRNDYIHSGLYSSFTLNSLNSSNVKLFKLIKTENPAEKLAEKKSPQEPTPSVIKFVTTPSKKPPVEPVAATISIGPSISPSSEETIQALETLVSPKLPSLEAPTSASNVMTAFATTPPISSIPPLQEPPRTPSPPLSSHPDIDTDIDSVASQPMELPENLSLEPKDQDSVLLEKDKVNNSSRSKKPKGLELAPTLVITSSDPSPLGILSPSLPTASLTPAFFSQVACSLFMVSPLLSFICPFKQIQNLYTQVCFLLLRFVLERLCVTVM
Method in brief: as §1

[16] = target: T10, ETV2 (Homo sapiens, UniProt O00321 1-342); conditions: protein: recombinant; tags: N-terminal GST; dsDNA, one strand shown
T10 sequence: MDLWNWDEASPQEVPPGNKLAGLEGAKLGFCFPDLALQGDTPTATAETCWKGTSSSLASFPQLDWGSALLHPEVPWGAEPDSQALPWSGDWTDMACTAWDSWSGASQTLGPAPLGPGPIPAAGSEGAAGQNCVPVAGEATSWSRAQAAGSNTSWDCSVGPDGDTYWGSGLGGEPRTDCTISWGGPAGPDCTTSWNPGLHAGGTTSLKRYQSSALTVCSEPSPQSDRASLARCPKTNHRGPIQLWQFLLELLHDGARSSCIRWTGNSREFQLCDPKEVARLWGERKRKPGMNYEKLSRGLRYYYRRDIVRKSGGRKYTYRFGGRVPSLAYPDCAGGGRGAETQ
Method in brief: as §1

[17] = target: T11, ELF3 (Homo sapiens, UniProt P78545 1-371); conditions: protein: recombinant; tags: N-terminal GST; dsDNA, one strand shown
T11 sequence: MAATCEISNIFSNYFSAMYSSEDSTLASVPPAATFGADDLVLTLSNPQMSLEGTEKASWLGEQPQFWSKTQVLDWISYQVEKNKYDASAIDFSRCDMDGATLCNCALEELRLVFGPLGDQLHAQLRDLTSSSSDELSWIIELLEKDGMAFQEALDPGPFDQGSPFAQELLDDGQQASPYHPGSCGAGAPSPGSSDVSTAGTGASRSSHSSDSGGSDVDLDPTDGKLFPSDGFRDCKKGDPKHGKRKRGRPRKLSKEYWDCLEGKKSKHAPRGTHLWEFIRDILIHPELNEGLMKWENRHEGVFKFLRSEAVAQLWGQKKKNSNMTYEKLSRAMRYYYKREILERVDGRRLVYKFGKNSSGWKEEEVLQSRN
Method in brief: as §1

[18] = target: CRX (Homo sapiens, UniProt O43186 1-299); conditions: protein: recombinant; tags: N-terminal GST; dsDNA, one strand shown
Chain of CRX (O43186 whole entry): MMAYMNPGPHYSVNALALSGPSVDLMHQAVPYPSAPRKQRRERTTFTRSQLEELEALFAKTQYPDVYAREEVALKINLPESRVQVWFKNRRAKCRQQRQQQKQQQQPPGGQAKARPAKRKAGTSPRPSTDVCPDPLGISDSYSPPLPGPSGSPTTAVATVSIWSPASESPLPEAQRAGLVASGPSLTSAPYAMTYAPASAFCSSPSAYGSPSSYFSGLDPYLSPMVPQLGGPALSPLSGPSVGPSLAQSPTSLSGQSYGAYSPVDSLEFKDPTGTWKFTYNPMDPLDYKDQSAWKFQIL
Method in brief: as §1

[19] = target: ETV1 (Homo sapiens, UniProt P50549 1-477); conditions: protein: recombinant; tags: N-terminal GST; dsDNA, one strand shown
Chain of ETV1 (P50549 whole entry): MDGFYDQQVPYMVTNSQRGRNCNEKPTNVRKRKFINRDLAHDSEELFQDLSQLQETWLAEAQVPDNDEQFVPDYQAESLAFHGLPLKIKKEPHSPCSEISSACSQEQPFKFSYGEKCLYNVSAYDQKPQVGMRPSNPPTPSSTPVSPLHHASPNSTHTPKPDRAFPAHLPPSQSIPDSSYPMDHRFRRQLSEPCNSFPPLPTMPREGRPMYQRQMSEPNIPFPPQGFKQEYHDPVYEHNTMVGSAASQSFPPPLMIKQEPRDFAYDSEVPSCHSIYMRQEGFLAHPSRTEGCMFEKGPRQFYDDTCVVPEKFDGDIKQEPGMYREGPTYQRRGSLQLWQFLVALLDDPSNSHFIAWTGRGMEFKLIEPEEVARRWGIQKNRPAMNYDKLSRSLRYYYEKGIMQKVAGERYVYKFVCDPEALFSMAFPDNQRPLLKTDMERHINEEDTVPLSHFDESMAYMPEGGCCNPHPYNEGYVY
Method in brief: as §1

ATTACG
binding signal [1]: 1.22 fold enrichment (6-mer frequency, TF over GST control)
binding signal [2]: 1.13 fold enrichment (6-mer frequency, TF over GST control)
binding signal [3]: 1.25 fold enrichment (6-mer frequency, TF over GST control)
binding signal [4]: 1.17 fold enrichment (6-mer frequency, TF over GST control)
binding signal [5]: 1.2 fold enrichment (6-mer frequency, TF over GST control)
binding signal [6]: 1.12 fold enrichment (6-mer frequency, TF over GST control)
binding signal [7]: 1.23 fold enrichment (6-mer frequency, TF over GST control)
binding signal [8]: 1.18 fold enrichment (6-mer frequency, TF over GST control)
binding signal [9]: 1.25 fold enrichment (6-mer frequency, TF over GST control)
binding signal [10]: 1.16 fold enrichment (6-mer frequency, TF over GST control)
binding signal [11]: 1.26 fold enrichment (6-mer frequency, TF over GST control)
binding signal [12]: 1.54 fold enrichment (6-mer frequency, TF over GST control)
binding signal [13]: 1.02 fold enrichment (6-mer frequency, TF over GST control)
binding signal [14]: 1.14 fold enrichment (6-mer frequency, TF over GST control)
binding signal [15]: 1.28 fold enrichment (6-mer frequency, TF over GST control)
binding signal [16]: 1.17 fold enrichment (6-mer frequency, TF over GST control)
binding signal [17]: 1.14 fold enrichment (6-mer frequency, TF over GST control)
binding signal [18]: 2.19 fold enrichment (6-mer frequency, TF over GST control)
binding signal [19]: 1.26 fold enrichment (6-mer frequency, TF over GST control)
